Laboratory results published in PubChem BioAssay.
Calls of active or inactive are those of the source. Unless noted, no rule for the calls is given here.

How the values were obtained:
[1] = tested on: XIP peptide (Xip251-270) binding; test: XIP fragment 251-270 binding compounds – biochemical, small-molecule microarray, fluorescence 635/667 nm, 0.1 µg/mL protein, primary screen (AID 1182); details: fluorescent protein binding, 635 nm, higher = more signal, called active from +8 up or from −8 down
XIP peptide (Xip251-270) = test: compounds binding XIP fragment 251-270 – biochemical, small-molecule microarray, fluorescence 635/667 nm, 0.5 µg/mL protein, primary screen (AID 1183); details: fluorescence 635 nm, higher = more signal
[2] = blood-stage malaria parasite viability loss – strain 3D7, DAPI fluorescence, 100 nL, primary screen (AID 1184);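 also: parasites grown inside human red blood cells in medium with human serum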; details: P. falciparum 3D7 growth, 3 d, higher = more signal
[3] = molecular target: Homeobox protein Hox-A13 (Mus musculus) (UniProt Q62424); test: disruptors of Hoxa13 oligonucleotide interaction – biochemical, fluorescence polarization, labeled oligonucleotide, primary screen (AID 1185); details: Hoxa13:DNA binding, 15 min, higher = more signal, called active from +8 up or from −8 down
Sequence of Homeobox protein Hox-A13 (Mus musculus) (Q62424 whole entry, looked up): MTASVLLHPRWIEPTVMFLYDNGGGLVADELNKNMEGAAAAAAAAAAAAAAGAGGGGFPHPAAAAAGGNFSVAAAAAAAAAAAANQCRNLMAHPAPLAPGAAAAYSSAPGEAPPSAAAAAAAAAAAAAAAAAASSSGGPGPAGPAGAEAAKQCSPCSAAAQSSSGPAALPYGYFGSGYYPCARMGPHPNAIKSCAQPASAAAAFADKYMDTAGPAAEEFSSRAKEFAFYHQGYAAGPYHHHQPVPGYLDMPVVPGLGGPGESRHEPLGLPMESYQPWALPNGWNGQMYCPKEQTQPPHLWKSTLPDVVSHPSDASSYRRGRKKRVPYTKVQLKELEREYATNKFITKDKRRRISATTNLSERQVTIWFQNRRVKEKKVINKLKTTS

[4] = blockers of DNA damage checkpoint Chk1 activation – imaging, HeLa, hydroxyurea, phospho-Chk1 antibody, percent positive cells, primary screen (AID 1186); details: hydroxyurea-induced phospho-Chk1 immunofluorescence imaging, higher = more signal
[5] = blockers of DNA damage checkpoint Chk1 activation – imaging, HeLa, hydroxyurea, phospho-Chk1 nuclear intensity, primary screen (AID 1187); details: hydroxyurea-induced phospho-Chk1 immunofluorescence imaging, higher = more signal

SMILES | composite z-score [1] | composite z-score (XIP peptide (Xip251-270)) | z-score [2] | z-score [3] | z-score [4] | z-score [5]
CCOC(=O)C1=CC[C@@H](c2ccccc2)N(S(=O)(=O)c2ccc(C)cc2)[C@H]1C=Cc1ccccc1 | 0.0537 (inactive) | 0.749 | -2.01 | 1.66 (inactive) | -0.511 (inactive) | -0.645 (inactive)
COCCOC(=O)N1C(=O)[C@@]2(c3cc(C#CCNC(N)=O)ccc31)[C@H](c1ccc(O)cc1)N1[C@H](c3ccccc3)[C@H](c3ccccc3)OC(=O)[C@H]1[C@@H]2C(N)=O | -0.256 (inactive) | 0.124 | 0.228 | -0.531 (inactive) | -0.0933 (inactive) | -0.0072 (inactive)
O=C(CS)NCCCCCNC(=O)[C@@H]1C[C@@H]2C(=O)N[C@@H](Cc3ccccc3)C(=O)N2[C@@H]1c1cccc(OCCO)c1 | 0.74 (inactive) | 0.77 | -0.0054 | -2.89 (inactive) | 0.341 (inactive) | 0.581 (inactive)
O=C(NCC(O)CO)[C@@]1(CCS(=O)(=O)c2ccccc2)COC(c2ccc(OCCCO)cc2)=N1 (some centres not stated) | -0.119 (inactive) | 0.696 | -0.475 | -5.1 (inactive) | -0.275 (inactive) | -0.556 (inactive)
[N-]=[N+]=NCc1ccccc1C[C@@]1(C(=O)N2CCCCC2)N=C(c2ccc(OCCCO)cc2)O[C@@H]1c1ccccc1CN=[N+]=[N-] | 0.0378 (inactive) | -0.0651 | -2.55 | 0.301 (inactive) | -0.382 (inactive) | -0.903 (inactive)
CC(C)[Si]1(C(C)C)OCc2cc(-c3ccc(-c4ccc(Cl)c(Cl)c4)o3)nc(CCc3ccccc3)c21 | -0.218 (inactive) | -0.355 | -0.946 | 0.0584 (inactive) | -0.691 (inactive) | -0.229 (inactive)
CCCNC(=O)[C@@]1(C)c2ccccc2C(=O)N(Cc2ccccc2)[C@H]1c1ccc(CO)cc1 | 0.952 (inactive) | 0.355 | -0.804 | -1.91 (inactive) | -0.558 (inactive) | -0.579 (inactive)
C=CCC(OC(C)=O)[C@@H]1[C@@H](N(Cc2cc3ccccc3o2)C(=O)c2ccc(-c3ccccc3)cc2)c2cc(OCCCO)ccc2N1C(=O)Cc1ccc(OC)cc1 (some centres not stated) | 0.112 (inactive) | 0.0332 | -0.846 | -1.8 (inactive) | 0.754 (inactive) | 0.0035 (inactive)
CCCCCN1CC=CC23O[C@@H]4/C=C\CCC(C)OC(=O)C4[C@H]2C(=O)N(CCCCCCO)[C@@H]3C1=O (some centres not stated) | 0.185 (inactive) | 0.459 | 0.162 | -4.71 (inactive) | -0.0032 (inactive) | 0.453 (inactive)
C=C(C)[C@@H]1CC=C(C(O)C2C=CC3C(=O)N(c4ccccc4)C(=O)C3N2Nc2ccc(C#N)cc2)CC1 (some centres not stated) | 0.476 (inactive) | 0.642 | 0.807 | 1.21 (inactive) | -0.169 (inactive) | 0.008 (inactive)
CCCNC(=O)[C@@]1(Sc2ccc(C)cc2)CC(=O)N(C(C)C)[C@@H]1c1ccc(CO)cc1I | 1.51 (inactive) | -0.964 | -0.221 | -3.48 (inactive) | 0.366 (inactive) | 0.197 (inactive)
COCCOC(=O)N1C(=O)[C@@]2(c3cc(C#CCNC(N)=O)ccc31)[C@H](c1ccc(O)cc1)N1[C@H](c3ccccc3)[C@H](c3ccccc3)OC(=O)[C@H]1[C@@H]2C(=O)N1CCN(c2ncccn2)CC1 | 0.237 (inactive) | 0.796 | -1.71 | 0.0468 (inactive) | -0.11 (inactive) | -0.184 (inactive)
COCCCNC(=O)[C@@]1(Sc2ccc(C)cc2)CC(=O)N(Cc2ccccc2Cl)[C@@H]1c1ccc(CO)cc1I | -0.517 (inactive) | 0.194 | 1.22 | -2.55 (inactive) | 0.234 (inactive) | 0.456 (inactive)
CN1C=C(C(=O)OCCS(C)(=O)=O)C(C(=O)OCCS(C)(=O)=O)=CC(c2ccc(CO)cc2)=CC1c1cccs1 (configuration not stated) | 0.514 (inactive) | 0.496 | -2.58 | -5.46 (inactive) | -0.163 (inactive) | -0.265 (inactive)
O=C1O[C@H](c2ccccc2)[C@H](c2ccccc2)N2[C@H]1[C@@H](C(=O)Nc1nc3ccccc3s1)[C@]1(C(=O)Nc3ccc(C#CC4=CCCCC4)cc31)[C@H]2c1ccc(O)cc1 | 0.847 (inactive) | 0.541 | -0.987 | 3.34 (inactive) | -0.433 (inactive) | -0.749 (inactive)
O=C1NC(=O)C2C1C=CC(C(O)c1ccccn1)N2Nc1ccc(Cl)cc1Cl (configuration not stated) | 0.628 (inactive) | 0.326 | 0.358 | -4.45 (inactive) | -0.133 (inactive) | -0.18 (inactive)
CC(C)C[C@@H]1NC(=O)CNC(=O)[C@@]23C(=O)N[C@@H](Cc4ccccc4)C2[C@H](C)[C@@]2(C)O[C@H]2C3/C=C/C/C=C\CNC1=O (some centres not stated) | 0.408 (inactive) | 0.767 | 0.0276 | -6.42 (inactive) | -0.284 (inactive) | 0.0034 (inactive)
COC(=O)C(CC#Cc1ccc2c(c1)[C@]1(C(=O)N2)[C@H](c2ccc(O)cc2)N2[C@H](c3ccccc3)[C@H](c3ccccc3)OC(=O)[C@H]2[C@@H]1C(=O)N1CCCCCCC1)C(=O)OC | 0.225 (inactive) | 0.59 | -1.92 | 2.08 (inactive) | -0.0422 (inactive) | 0.413 (inactive)
C=C(/C(=C/C[C@H](OC(=O)c1ccncc1)c1ccccc1OCCO)c1cnc2ccccc2c1)C(C)C | -0.0266 (inactive) | 0.615 | -2.96 | -4.2 (inactive) | 0.39 (inactive) | 0.0188 (inactive)
O=C(CS)NCCCCCCNC(=O)[C@@H]1C[C@@H]2C(=O)NCC(=O)N2[C@@H]1c1ccc(O)cc1 | 1.06 (inactive) | 0.897 | 0.271 | -1.63 (inactive) | -0.0858 (inactive) | 0.201 (inactive)
CC(=O)NCCCC[C@@H]1NC(=O)[C@@H]2C[C@H](C(=O)NCCCCCCN)[C@H](c3cccc(OCCO)c3)N2C1=O | 1.15 (inactive) | 0.635 | 1.42 | -3.35 (inactive) | 0.391 (inactive) | 0.388 (inactive)
COCCOC(=O)N1C(=O)[C@@]2(c3cc(C#CCCO)ccc31)[C@H](C(=O)N1CCCCCCC1)[C@H]1C(=O)O[C@H](c3ccccc3)[C@H](c3ccccc3)N1[C@@H]2c1ccccc1OCCO | 0.867 (inactive) | 0.6 | -2.18 | 3.5 (inactive) | 0.204 (inactive) | 0.606 (inactive)
